# Legend:
# Conditions in all cases: concentration: 1 μM, replicates: in singlicate; n = 1
# TNNI3K = test system: TNNI3K
# TRKA = test system: T1, TRKA
# T1 construct: gene NTRK1
# TRKB = test system: TRKB
# TRKC = test system: T2, TRKC
# T2 construct: gene NTRK3
# TRPM6 = test system: TRPM6
# TSSK1B = test system: TSSK1B
# TSSK3 = test system: TSSK3
# TTK = test system: TTK
# TXK = test system: TXK
# [1] = test system: TYK2(JH1domain-catalytic)
# [2] = test system: TYK2(JH2domain-pseudokinase)
# TYRO3 = test system: TYRO3
# ULK1 = test system: ULK1
# ULK2 = test system: ULK2
# ULK3 = test system: ULK3
# VEGFR2 = test system: T3, VEGFR2
# T3 construct: gene KDR
# VPS34 = test system: T4, VPS34
# T4 construct: gene PIK3C3
# VRK2 = test system: VRK2
# WEE1 = test system: WEE1
# WEE2 = test system: WEE2
# 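Also: KINOMEscan kinase panel screen.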
SMILES,%Inh (TNNI3K) [%],%Inh (TRKA) [%],%Inh (TRKB) [%],%Inh (TRKC) [%],%Inh (TRPM6) [%],%Inh (TSSK1B) [%],%Inh (TSSK3) [%],%Inh (TTK) [%],%Inh (TXK) [%],%Inh [1] [%],%Inh [2] [%],%Inh (TYRO3) [%],%Inh (ULK1) [%],%Inh (ULK2) [%],%Inh (ULK3) [%],%Inh (VEGFR2) [%],%Inh (VPS34) [%],%Inh (VRK2) [%],%Inh (WEE1) [%],%Inh (WEE2) [%]
c1ccc(Oc2ccc(Nc3ccnc4cc(-c5ccc(CN6CCCCC6)o5)ccc34)cc2)nc1 [GW567143],1,98.7,18,27,42,6,19,28,0,16,17,26,0,0,15,24,0,14,8,13
COc1cccc(-c2nc(-c3ccccc3)[nH]c2-c2ccncc2)c1 [SB-610250],0,0,0,22,10,10,4,16,14,18,93.1,0,8,0,28,0,0,43,9,0
CN(c1ccc(NC(=O)N2CCN(CCCN3CCOCC3)CC2)cc1)c1ccnc(Nc2ccc(CS(C)(=O)=O)cc2)n1.Cl [GW830899],5,0,0,0,0,3,0,26,38,31,22,8,0,0,0,52,0,0,3,79
COc1cccc(NC(=O)NCCNc2ccnc(Nc3ccc(F)cc3)n2)c1 [GSK1379879],0,0,31,38,21,0,14,0,4,33,48,0,13,0,26,0,0,0,31,6
Cl.Cl.NC(CNC(=O)c1cc(Br)c(-c2ccnc3[nH]ccc23)s1)c1ccccc1 (stereo not shown) [GSK1322949],0,100,91.6,85,0,7,34,38,0,71,38,0,49,0,8,30,59,67,18,0
CC(C)(C)c1ccc(C(=O)Nc2cn3cc(-n4ccnc4)ccc3n2)cc1,2,0,0,0,0,0,0,1,0,22,11,0,0,14,10,0,39,0,0,36
CN(c1ccc(NC(=O)Nc2cccc(Cl)c2)cc1)c1ccnc(N)n1.Cl [GW830707],19,57,45,89,0,3,0,0,0,0,0,0,5,17,0,97.4,0,0,4,0
CC(C)NCC(Cc1ccccc1)NC(=O)c1cc(Br)c(-c2ccnc3[nH]ccc23)s1.Cl.Cl (stereo not shown) [GSK1383281],0,75,64,52,0,32,2,58,79,53,22,0,0,0,1,33,0,2,6,0
Cc1cc(-c2c(-c3ccc(F)cc3)ncn2CCCN2CCOCC2)nc(N)n1 [SB-222517],0,0,0,0,15,0,0,48,14,0,16,0,20,30,18,5,29,0,47,1
N#Cc1cnc2cc(-c3cnc(CNCCN4CCOCC4)s3)ccc2c1Nc1ccc(Oc2ccccc2)cc1 [GW664114],2,55,42,46,48,1,8,0,71,0,36,84,10,0,48,12,0,8,7,23
Cc1ccccc1CC(=O)N1CCc2cc(-c3cn(C)c4ncnc(N)c34)ccc21 [GSK2603346],0,39,14,21,40,0,26,0,0,0,40,0,16,0,19,69,2,0,0,17
O=C1NC(=O)C(c2ccccc2Cl)=C1Nc1cccc(Cl)c1 [SB-342409],98.7,0,0,9,13,100,8,0,33,12,29,0,36,0,24,0,0,12,0,6
Nc1ncc(-c2cn[nH]c2)c2scc(-c3ccc4c(c3)CCN4C(=O)Cc3ccccc3)c12 [GSK2593067],0,96.8,63,70,16,3,20,1,30,10,16,6,9,0,9,53,33,0,0,12
CC(C)c1nc(-c2cccc(NS(=O)(=O)c3c(F)cccc3F)c2)c(-c2ccnc(Nc3ccc(N4CCOCC4)nc3)n2)s1.Cl [GSK1723980],52,61,0,14,27,0,19,61,92.7,45,60,72,22,13,93.5,91,0,0,18,0
COC(=O)Nc1nc2ccc(Oc3ccc(NC(=O)Nc4cc(C(F)(F)F)ccc4F)cc3)cc2[nH]1.Cl [GW654607],92.4,100,94.8,98.9,26,100,6,17,0,8,1,66,15,0,58,92.3,0,0,31,0
COC(=O)Nc1nc2cc(Oc3ccc(NC(=O)Nc4cccc(SC)c4)cc3)ccc2[nH]1.Cl [GW697999],81,81,82,90,0,0,11,4,0,10,20,0,14,0,21,77,18,26,28,11
COc1cccc(C2=C(Nc3cccc(O)c3)C(=O)NC2=O)c1 [SB-390771],21,0,0,46,4,27,9,10,11,21,25,0,17,0,23,3,0,10,20,12
COC(=O)Nc1nc2ccc(Oc3ccc(CC(=O)Nc4cc(C(F)(F)F)ccc4F)cc3)cc2[nH]1 [GW680903],70,0,37,49,16,0,24,0,8,23,24,0,0,0,0,63,0,13,1,0
CC(C)c1nc(-c2ccc(F)c(NS(=O)(=O)c3c(F)cccc3F)c2)c(-c2ccnc(Nc3ccc(N4CCOCC4)nc3)n2)s1 [GSK1804250],18,98,0,0,7,15,24,52,85,39,0,86,9,19,50,47,0,11,5,16
CCn1cnc2c(NCc3ccccc3)ncnc21 [SKF-96418],0,0,0,11,15,0,0,16,2,0,30,0,0,38,0,0,33,16,0,0

# Reference: PMC5540273 (PLoS ONE, 2017)
